MBNL1-CUG inh: MBNL1-poly(CUG) RNA binding inhibition | TR-FRET MBNL1-His/biotin-(CUG)12 binding, 665/545 ratio | Potency, µM (titrated, usually from 57.5 µM), inactives show top-dose activity change, negative = inhibition, most hits filed as inhibitors | Q9NR56 | AID 2675 | hit rate 0.036% among 280,000; active = well fitted inhibition curve with a large enough effect in the signal ratio, with a control signal flat, not every such curve was filed as active; inconclusive = small, poorly fitted or top-dose-only effect, or effect the other way, or a change in a side signal; inactive = no such curve, though single readings can be large or run the other way; the % refers to the signal ratio; note: potency is the fitted concentration of half-maximal effect; % is set by controls: 0 for no effect and ±100 for the full control effect
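Inhibition of protein-RNA binding appears as loss of TR-FRET between terbium anti-His antibody on MBNL1-His and streptavidin-XL665 on biotin-(CUG)12. Activity is normalized to buffer-only and uninhibited-complex controls.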
uPA generation: inhibitors of cell surface uPA generation; cell surface uPA generation assay, qHTS; Potency, µM (highest dose often 38.3 µM), for the others: at the highest dose activity change, negative = inhibition, usual class: inhibitors; hit rate 0.31% among 330,000; AID 540303; active = well fitted inhibition curve with a large enough effect; inconclusive = small, poorly fitted or top-dose-only effect; inactive = no such curve, though single readings can be large or run the other way; tested in mouse RAW 264.7 cells; note: potency is the fitted concentration of half-maximal effect; % is set by controls: 0 for no effect and ±100 for the full control effect; nearly all actives have a fitted effect of over 55% in size
CtBP-E1A blk: blocks the CtBP interaction with E1A | AlphaScreen GST-E1A/His-CtBP binding, 1536-well; hits give low values | activity change, % (no concentration beside the values) | hit rate 0.49% among 340,000 | AID 651724; note: % is set by controls: 0 for no effect and ±100 for the full control effect
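GST-E1A and His-tagged CtBP (125 nM each as 5X stock) were preincubated with pin-transferred compound for 2 h at 37 °C in the dark, then glutathione donor and nickel acceptor beads were added for 1 h before AlphaScreen reading.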
Six1-Eya2 inh: blocks human Six1 binding to Eya2; AID 651725; hit rate 0.56% among 360,000; AlphaScreen GST-Six1/His-Eya2 binding, biochemical; hits give low values; activity change, % (test concentration not listed); note: % is set by controls: 0 for no effect and ±100 for the full control effect
Target sequence (O00167 whole entry, looked up): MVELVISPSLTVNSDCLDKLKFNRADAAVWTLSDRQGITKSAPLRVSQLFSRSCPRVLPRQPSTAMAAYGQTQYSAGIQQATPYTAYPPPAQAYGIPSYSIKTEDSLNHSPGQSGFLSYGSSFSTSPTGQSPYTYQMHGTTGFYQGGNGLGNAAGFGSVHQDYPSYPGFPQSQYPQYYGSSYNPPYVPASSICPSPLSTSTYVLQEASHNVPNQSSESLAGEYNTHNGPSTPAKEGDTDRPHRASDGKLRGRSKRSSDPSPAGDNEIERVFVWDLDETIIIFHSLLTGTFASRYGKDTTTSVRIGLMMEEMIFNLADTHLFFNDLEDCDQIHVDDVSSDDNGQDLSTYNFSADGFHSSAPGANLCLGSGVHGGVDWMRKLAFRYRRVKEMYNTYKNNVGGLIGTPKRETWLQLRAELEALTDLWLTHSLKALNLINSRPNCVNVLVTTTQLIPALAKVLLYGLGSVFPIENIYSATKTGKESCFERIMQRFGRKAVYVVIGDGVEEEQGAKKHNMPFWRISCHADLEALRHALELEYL
Target sequence (Q15475 whole entry, looked up): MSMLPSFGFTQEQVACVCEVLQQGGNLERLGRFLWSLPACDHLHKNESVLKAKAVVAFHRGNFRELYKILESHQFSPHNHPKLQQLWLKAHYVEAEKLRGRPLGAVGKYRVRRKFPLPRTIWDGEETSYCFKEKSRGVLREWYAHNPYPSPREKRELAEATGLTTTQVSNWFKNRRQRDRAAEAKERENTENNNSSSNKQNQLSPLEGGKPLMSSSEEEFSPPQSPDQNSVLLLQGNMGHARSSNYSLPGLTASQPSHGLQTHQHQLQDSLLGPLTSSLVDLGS
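Six1/Eya2 binding was read as AlphaScreen signal after compounds were pinned into GST-Six1 plus His-tagged Eya2 (5X stock 250/500 nM) in pH 8.0 Tris/NaCl/TCEP buffer, beads added, then incubated 1 h, 37 C, dark.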
Mito fusion yeast: blocks mitochondrial division or promotes mitochondrial fusion; AID 485298; hit rate 0.23% among 320,000; Potency, µM (doses to about 46.1 µM), inactives show at the highest dose growth rescue (activation), hits mostly activators; S. cerevisiae fusion-defective mutant growth rescue, CellTiterGlo 48 h; active = well fitted activation curve with a large enough effect; inconclusive = small, poorly fitted or top-dose-only effect; inactive = no such curve, though single readings can be large or run the other way; note: potency is the fitted concentration of half-maximal effect; % of control where 0% means no effect; nearly all actives have a fitted effect of over 45% in size
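Yeast fusion mutant, YPEG (non-fermentable carbon), compound, 48 h at 37C non-permissive; CellTiterGlo added, 10 min RT, luminescence read. Rescued growth = division inhibition.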
Starred values were filed as active, the others as inactive. Most compounds without a hit are left out; they make up all but 1.1% or so of the library. Cut-off read from the data, not from the text of the source, unless noted: active = activity change below about -65%; inconclusive = mostly about -30% to -63%; inactive = weaker than that.

Results for CCN(CC)S(=O)(=O)c1cc(OC)ccc1N=Nc1ccc(O)c2ncccc12 ?
MBNL1-CUG inh: 36%; uPA generation: inconclusive; Six1-Eya2 inh: -92*; Mito fusion yeast: -8%

Results for CN(Cc1ccco1)c1ncnc2ccc(-c3ccc4c(c3)OCCO4)cc12 ?
Mito fusion yeast: 8%

What do the screens show for `CC1Cc2ccccc2N1C(=O)CN(C)CC(=O)Nc1ccc(F)cc1` (stereo not given)?
uPA generation: 26%; CtBP-E1A blk: -2; Six1-Eya2 inh: -3; Mito fusion yeast: 13%

What do the screens show for `O=C(Nc1cccc(Cl)c1)Nn1cnnc1`?
MBNL1-CUG inh: 25µM*; uPA generation: 4%; CtBP-E1A blk: 1; Six1-Eya2 inh: 21; Mito fusion yeast: 1%

What do the screens show for `Cc1cc(C)nc(/N=C(\N)Nc2cccc(OCc3ccccc3)c2)n1`?
MBNL1-CUG inh: 2%; uPA generation: 7.1µM*; Six1-Eya2 inh: -5; Mito fusion yeast: 1%

How did Cc1nc([N+](=O)[O-])c(Br)n1Cc1ccccc1 do in these assays?
MBNL1-CUG inh: inconclusive; uPA generation: 10µM*; CtBP-E1A blk: 5; Six1-Eya2 inh: -5; Mito fusion yeast: -15%

How did O=C(Nc1nccs1)c1cnccn1 do in these assays?
MBNL1-CUG inh: 6%; CtBP-E1A blk: inconclusive; Six1-Eya2 inh: -24; Mito fusion yeast: -1%

What do the screens show for `CC1=C/C(=N\Nc2ccccc2[N+](=O)[O-])CC(C)(C)C1`?
MBNL1-CUG inh: 17%; uPA generation: 0%; CtBP-E1A blk: -68*; Six1-Eya2 inh: -69*; Mito fusion yeast: 1%

Results for O=C1NC(c2ccccn2)Nc2sc3c(c21)CCC3 (stereo not given) ?
MBNL1-CUG inh: inconclusive; uPA generation: 0%; CtBP-E1A blk: -77*; Six1-Eya2 inh: -80*; Mito fusion yeast: -1%

How did COc1ccc(CCNC(=O)CCCCCNc2nc(=S)[nH]c3ccccc23)cc1OC do in these assays?
MBNL1-CUG inh: inconclusive; uPA generation: 2%; CtBP-E1A blk: -19; Six1-Eya2 inh: inconclusive; Mito fusion yeast: -2%

Results for Cc1cccc(C)c1NC(=O)NS(=O)(=O)c1ccccc1 ?
CtBP-E1A blk: 3; Six1-Eya2 inh: -7

Results for COC(=O)C1CCN(C(=O)c2cc(-c3ccc(Cl)s3)nc3ccccc23)CC1 ?
uPA generation: 1.8µM*; CtBP-E1A blk: 3; Six1-Eya2 inh: 4; Mito fusion yeast: inconclusive

How did O=C(O)C1=CC(=C(c2ccc(O)c(C(=O)O)c2)c2ccc(O)c(C(=O)O)c2)C=CC1=O do in these assays?
Mito fusion yeast: 13µM*

How did CCCCC(=O)NC1(C(F)(F)F)C(=O)Nc2c1c(=O)[nH]c(=O)n2-c1ccc(F)cc1 (stereo not given) do in these assays?
Mito fusion yeast: -5%

How did O=C(NCc1cccnc1)/C(=C\c1ccc(-c2ccc(Cl)c(Cl)c2)o1)S(=O)(=O)c1ccccc1 do in these assays?
MBNL1-CUG inh: -8%; uPA generation: 10µM*; CtBP-E1A blk: 43; Six1-Eya2 inh: 4; Mito fusion yeast: -20%

Results for O=C(Nc1nc(-c2ccncc2)cs1)c1ccco1 ?
MBNL1-CUG inh: 7%; uPA generation: -2%; CtBP-E1A blk: -5; Six1-Eya2 inh: -23; Mito fusion yeast: 3%

What do the screens show for `Fc1ccc(C(CCNCc2cccs2)c2ccco2)cc1` (stereo not given)?
MBNL1-CUG inh: -11%; uPA generation: 5%; CtBP-E1A blk: 2; Six1-Eya2 inh: -5; Mito fusion yeast: -2%

Results for Cc1ccc(CNC(=O)C(Cc2ccccc2)NS(=O)(=O)c2cccs2)cc1 (stereo not given) ?
MBNL1-CUG inh: -6%; uPA generation: -5%; CtBP-E1A blk: 4; Six1-Eya2 inh: -1; Mito fusion yeast: 2%

How did CC1(C)CC(=O)C=C(c2ccc(COC(=O)C(c3ccccc3)c3ccccc3)cc2)C1=O do in these assays?
CtBP-E1A blk: -16; Six1-Eya2 inh: -13

Results for CCOC(=O)c1ccccc1NC(=O)CN(c1ccccc1OC)S(=O)(=O)c1ccc(C)cc1 ?
Mito fusion yeast: 1%

What do the screens show for `Cc1cccc(/C=C/C(=O)c2ccc([N+](=O)[O-])o2)c1`?
uPA generation: 7.1µM*; CtBP-E1A blk: 0; Six1-Eya2 inh: -1; Mito fusion yeast: -40%

How did CCCCOc1ccc(CSC2=NCCN2)cc1[N+](=O)[O-] do in these assays?
MBNL1-CUG inh: 16%; uPA generation: 6.3µM*; Six1-Eya2 inh: 8; Mito fusion yeast: -14%

How did CN(C)c1ncnc2c1ncn2[C@H]1CN(Cc2ccc3c(c2)OCO3)C[C@@H](CO)O1 do in these assays?
CtBP-E1A blk: 22; Six1-Eya2 inh: 8

How did O=C(Nc1nc(-c2ccc(S(=O)(=O)N3CCCCCC3)cc2)cs1)c1cccs1 do in these assays?
MBNL1-CUG inh: 97%; uPA generation: 6%; CtBP-E1A blk: -70*; Six1-Eya2 inh: inconclusive; Mito fusion yeast: 3%

How did OCCN(Cc1ccccn1)Cc1ccccn1 do in these assays?
CtBP-E1A blk: -89*; Six1-Eya2 inh: -90*

How did CCCCCC(=O)N1C[C@@H](n2cc(COC(=O)c3ccccc3)nn2)[C@H](O)C[C@@H]1c1ccc(C)cc1 do in these assays?
CtBP-E1A blk: 6; Six1-Eya2 inh: -5

How did COc1cc(C=C2CCCC(=Cc3ccc(OCC4CO4)c(OC)c3)C2=O)ccc1OCC1CO1 (stereo not given) do in these assays?
CtBP-E1A blk: -23; Six1-Eya2 inh: -10

How did Cc1[nH]n(-c2ccccc2)c(=O)c1/C=N/NC(=O)COc1ccccc1[N+](=O)[O-] do in these assays?
MBNL1-CUG inh: 16%; uPA generation: inconclusive; CtBP-E1A blk: -88*; Six1-Eya2 inh: -79*; Mito fusion yeast: -3%

What do the screens show for `Cc1cc(C)nc(N/N=C/c2cc(Br)ccc2O)n1`?
MBNL1-CUG inh: 1%; uPA generation: 1%; CtBP-E1A blk: -81*; Six1-Eya2 inh: inconclusive; Mito fusion yeast: -2%

Results for CCOc1ccc(Cl)cc1-c1cc(C(=O)Nc2ccc(Br)cc2)[nH]n1 ?
CtBP-E1A blk: 0; Six1-Eya2 inh: -4

What do the screens show for `CC(C)C(=O)N1CCCC1(C)C(=O)Nc1ccccc1` (stereo not given)?
CtBP-E1A blk: 6; Six1-Eya2 inh: 2

Results for Cc1ccccc1NS(=O)(=O)c1ccc2[nH]cc(C(=O)NCCc3ccccc3)c(=O)c2c1 ?
Mito fusion yeast: 2%

How did O=C(/C=C\c1ccccc1)NCC(=O)N/N=C/c1ccc(O)cc1O do in these assays?
MBNL1-CUG inh: inconclusive; uPA generation: 9%; CtBP-E1A blk: -97*; Six1-Eya2 inh: -75*; Mito fusion yeast: inconclusive
